OPRM1-OPRD1 ag = agonists of human mu-delta opioid receptor heterodimerization; cells, OPRM1-OPRD1 heterodimerization, luminescence; activation, % at 9.3 µM; actives 0.3% (n = 340,000); AID 504326;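 note: 0% = vehicle-treated cells and 100% = reference agonist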
Target sequence (P35372 whole entry, looked up): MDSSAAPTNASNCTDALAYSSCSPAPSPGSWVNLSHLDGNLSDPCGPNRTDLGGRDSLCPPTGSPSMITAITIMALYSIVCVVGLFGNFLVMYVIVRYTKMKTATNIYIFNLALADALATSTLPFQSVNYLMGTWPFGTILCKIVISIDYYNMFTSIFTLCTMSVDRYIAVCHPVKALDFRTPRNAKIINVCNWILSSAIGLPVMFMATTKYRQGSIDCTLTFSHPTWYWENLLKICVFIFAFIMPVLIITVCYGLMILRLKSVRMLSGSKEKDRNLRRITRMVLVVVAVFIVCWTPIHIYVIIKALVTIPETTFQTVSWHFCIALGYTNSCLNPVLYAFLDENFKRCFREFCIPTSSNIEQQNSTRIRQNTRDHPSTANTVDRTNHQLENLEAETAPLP
Target sequence (P41143 whole entry, looked up): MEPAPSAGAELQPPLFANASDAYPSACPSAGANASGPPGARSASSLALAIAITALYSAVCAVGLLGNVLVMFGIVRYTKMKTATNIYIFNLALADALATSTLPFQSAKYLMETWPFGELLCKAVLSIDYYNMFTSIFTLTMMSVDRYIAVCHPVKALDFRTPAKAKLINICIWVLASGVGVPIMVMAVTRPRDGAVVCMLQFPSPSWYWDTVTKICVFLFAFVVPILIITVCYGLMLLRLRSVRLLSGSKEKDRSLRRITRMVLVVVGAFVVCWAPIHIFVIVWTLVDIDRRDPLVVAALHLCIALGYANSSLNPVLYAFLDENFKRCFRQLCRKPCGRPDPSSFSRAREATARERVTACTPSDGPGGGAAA
HTR5A ag = HTR5A agonism, opioid heterodimer counter-screen; HTR5A agonist assay, luminescence, cell-based; activation, % at 9.3 µM; actives 0.61% (n = 340,000); in the data active = activation mostly above about 9.5%, no sharp cut-off; inactive = mostly below about 7.6%;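 note: 0% = cells with vehicle only and 100% = reference agonist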
OPRM1-OPRD1 inv = inverse agonist of human OPRM1-OPRD1 heterodimerization. actives 0.21% (n = 340,000). P35372+P41143. inhibition, % at 9.3 µM. AID 504357. cell-based MOR-DOR heterodimer luminescence, inverse agonism; in the data active = inhibition above about 22%, passing the limit was not always enough;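 note: 0% = cells with DMSO and 100% = wells without cells with DMSO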
HTR5A inv ctr = inverse agonist of human HTR5A in OPRM1-OPRD1 counter-screen; HTR5A cell line, luminescence, inverse agonism; inhibition, % at 9.3 µM; actives 0.083% (n = 340,000); AID 504634; in the data active = inhibition mostly above about 23%, no sharp cut-off; inactive = mostly below about 18%;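 note: 0% = cells with DMSO and 100% = no-cell wells with DMSO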
MOR-DOR ag conf = confirmation of human OPRM1-OPRD1 heterodimerization agonists | shares compounds with OPRM1-OPRD1 ag | cells, MOR-DOR heterodimerization, luminescence complementation | activation, % at 9.3 µM | actives 45% (n = 830);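 note: 0% = vehicle-treated cells and 100% = reference agonist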
HTR5A ag counter = counter-screen for OPRM1-OPRD1 agonists: human HTR5A agonism | activation, % at 9.3 µM | HTR5A agonist counterscreen, cell luminescence | actives 8% (n = 830) | shares compounds with OPRM1-OPRD1 ag | AID 504905; in the data active = activation above about 17%;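 note: 0% = vehicle-treated cells and 100% = reference agonist response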
* marks the source's active call; other numbers are inactive results. Most compounds without a hit are left out; they make up all but 1.1% or so of the library. Cut-off read from the data, not from the text of the source, unless noted: active = activation above about 18%; inactive = the rest.

Cc1c(C(=O)NCCC2=CCCCC2)sc2ncnc(N3CCCCC3C)c12 (stereo unspecified) was read as OPRM1-OPRD1 ag -1, HTR5A ag 11*, OPRM1-OPRD1 inv 4 and HTR5A inv ctr -44.
For COc1ccccc1CN1CCN(C(CC(C)C)c2nnnn2Cc2cccs2)CC1 (stereo unspecified) the results were OPRM1-OPRD1 ag 46*, HTR5A ag 8, OPRM1-OPRD1 inv -268, HTR5A inv ctr -38, MOR-DOR ag conf 63* and HTR5A ag counter 2.
O=C(Nc1ccc(Cl)c(Cl)c1)N(CCCN1CCOCC1)Cc1cccnc1 was read as OPRM1-OPRD1 ag -1, HTR5A ag 7, OPRM1-OPRD1 inv 6 and HTR5A inv ctr -16.
`CC(=O)Nc1ccc(C(=O)OCC(=O)c2ccc(S(=O)(=O)N3CCCCC3)cc2)cc1` gave OPRM1-OPRD1 ag 3, HTR5A ag -3, OPRM1-OPRD1 inv -18 and HTR5A inv ctr -8.
Screening Cc1ccc(NC(=O)c2ncn(CCCN[C@H](C)c3cccc4ccccc34)n2)cc1C returned OPRM1-OPRD1 ag 85*, HTR5A ag 6, OPRM1-OPRD1 inv -393, HTR5A inv ctr -22, MOR-DOR ag conf 56* and HTR5A ag counter -1.
Screening CCOc1ccc2[nH]c3c(N4CCN(c5ccccn5)CC4)ncnc3c2c1 returned OPRM1-OPRD1 ag 35*, HTR5A ag 0, OPRM1-OPRD1 inv -200, HTR5A inv ctr -11, MOR-DOR ag conf 19* and HTR5A ag counter 8.
For CN=c1sc2c(n1C)C(=O)c1ccccc1C2=O the results were OPRM1-OPRD1 ag 11, HTR5A ag 5, OPRM1-OPRD1 inv -52 and HTR5A inv ctr -20.
`Cc1nc2cc(NC(=O)c3ccc([N+](=O)[O-])s3)ccc2s1` gave OPRM1-OPRD1 ag 30*, HTR5A ag 9, OPRM1-OPRD1 inv -161, HTR5A inv ctr -18, MOR-DOR ag conf 1 and HTR5A ag counter 6.
`COc1ccccc1-c1ccc(SCc2ccc(C)cc2)nn1` gave OPRM1-OPRD1 ag 0, HTR5A ag -1, OPRM1-OPRD1 inv -2 and HTR5A inv ctr 3.
O=C1C(Cc2ccccc2)Nc2ncnc(N3CCN(c4ccccc4)CC3)c2N1Cc1ccc(Br)cc1 (stereo unspecified) was read as OPRM1-OPRD1 ag -15, HTR5A ag -22, OPRM1-OPRD1 inv 68* and HTR5A inv ctr 59*.
Screening CC(C)Oc1ccc(C2CC(=O)NC2=O)cc1 (stereo unspecified) returned OPRM1-OPRD1 ag -2, HTR5A ag 1, OPRM1-OPRD1 inv 11 and HTR5A inv ctr -10.
CN1CCN(c2ccc(NC(=O)c3ccc(-c4ccc(Cl)cc4)o3)cc2)CC1 was read as OPRM1-OPRD1 ag 306*, HTR5A ag 9, OPRM1-OPRD1 inv inactive, HTR5A inv ctr -31, MOR-DOR ag conf 20* and HTR5A ag counter -2.
For CCN1CCN(Cc2ccc(NC(=O)c3cc(NC(=O)c4cc(C)on4)cc(OC)c3)cc2C(F)(F)F)CC1 the results were OPRM1-OPRD1 ag 2, HTR5A ag 0, OPRM1-OPRD1 inv -9 and HTR5A inv ctr -2.
Screening Cc1[nH]c(C)c(S(=O)(=O)N2CCN(c3ccccc3)CC2)c1C(=O)N1CCCCC1 returned OPRM1-OPRD1 ag -1, HTR5A ag 5, OPRM1-OPRD1 inv 6 and HTR5A inv ctr -44.
`Cc1ccc(S(=O)(=O)Cn2nnnc2C(C(C)C)N2CCC(C(N)=O)CC2)cc1` (stereo unspecified) gave OPRM1-OPRD1 ag -3, HTR5A ag -3, OPRM1-OPRD1 inv 18 and HTR5A inv ctr -5.
For CCOC(=O)C1(CC2CC2)CCN(Cc2ccc3cccc(F)c3n2)CC1 the results were OPRM1-OPRD1 ag 24*, HTR5A ag 5, OPRM1-OPRD1 inv -121, HTR5A inv ctr -14, MOR-DOR ag conf 28* and HTR5A ag counter 0.
For COc1cccc(CN(C)C(=O)c2cccc(NC(=O)CC3SC(N4CCCCC4)=NC3=O)c2)c1OC (stereo unspecified) the results were OPRM1-OPRD1 ag -2, HTR5A ag 3, OPRM1-OPRD1 inv 10 and HTR5A inv ctr 6.
Screening CN(C)CCN1C(=O)C(=O)/C(=C(/O)c2ccc(S(=O)(=O)N3CCOCC3)cc2)C1c1ccc(F)cc1 (stereo unspecified) returned OPRM1-OPRD1 ag -2, HTR5A ag 2, OPRM1-OPRD1 inv 10 and HTR5A inv ctr 8.
Screening C#CCNC(=O)C1=C[C@@H](c2ccc3c(c2)OCO3)[C@H](CCCO)[C@@H](OCC)O1 returned OPRM1-OPRD1 ag -2, HTR5A ag 11*, OPRM1-OPRD1 inv 11 and HTR5A inv ctr 20.
`CC1CC(C)(C)NC(=S)N1CCC(=O)N1CCN(c2ccccc2)CC1` (stereo unspecified) gave OPRM1-OPRD1 ag -2, HTR5A ag -2, OPRM1-OPRD1 inv 11 and HTR5A inv ctr 7.
CCN(CC)CCCN(C(=O)c1cccs1)c1nc(-c2ccc(OC)cc2)cs1 was read as OPRM1-OPRD1 ag 51*, HTR5A ag 3, OPRM1-OPRD1 inv -266, HTR5A inv ctr 21, MOR-DOR ag conf 1 and HTR5A ag counter 27*.
`CC(=O)Nc1ccc(CN2CCCC(C(=O)c3cccc(C(F)(F)F)c3)C2)cc1` (stereo unspecified) gave OPRM1-OPRD1 ag 58*, HTR5A ag 1, OPRM1-OPRD1 inv -366, HTR5A inv ctr 14, MOR-DOR ag conf 56* and HTR5A ag counter -2.
`COc1ccc(Oc2ccc(C(F)(F)F)cc2N)cc1` gave OPRM1-OPRD1 ag 18*, HTR5A ag -1, OPRM1-OPRD1 inv -90, HTR5A inv ctr -16, MOR-DOR ag conf 8 and HTR5A ag counter 0.
C=CCn1c(SCC(=O)NNC(=O)Nc2ccc(C)cc2)nnc1-c1ccccc1 was read as OPRM1-OPRD1 ag -2, HTR5A ag -1, OPRM1-OPRD1 inv 8 and HTR5A inv ctr -13.
For Cn1c(-c2c(N)n(CCc3ccccc3)c3nc4ccccc4nc23)nc2ccccc21 the results were OPRM1-OPRD1 ag 250*, HTR5A ag 4, OPRM1-OPRD1 inv inactive, HTR5A inv ctr -14, MOR-DOR ag conf 235* and HTR5A ag counter 6.
CCN(CC)S(=O)(=O)c1cccc(-c2n[nH]c(=S)n2C)c1 was read as OPRM1-OPRD1 ag 1, HTR5A ag 4, OPRM1-OPRD1 inv -7 and HTR5A inv ctr -9.
For COc1cc2c(cc1OC)CN(C(=O)Nc1ccccc1)CC2 the results were OPRM1-OPRD1 ag 60*, HTR5A ag 5, OPRM1-OPRD1 inv -302, HTR5A inv ctr -25, MOR-DOR ag conf 2 and HTR5A ag counter 2.
